# The full list was thinned out, with hits kept by preference.
# IDE exosite inh = displaces the probe from the exo-site of human IDE | AID 1259349 | P14735 | purified IDE, FL-6b probe fluorescence polarization; active compounds read low | z-score at 20 µM | hit rate 6.3% among 17,000;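 active = z-score of -3 or lower, meaning strong loss of probe binding signal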;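 also: His-tagged human IDE residues 42-1019 made in E. coli with 30 nM FL-6b probe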
# Target sequence (P14735 42-1019 limits assumed): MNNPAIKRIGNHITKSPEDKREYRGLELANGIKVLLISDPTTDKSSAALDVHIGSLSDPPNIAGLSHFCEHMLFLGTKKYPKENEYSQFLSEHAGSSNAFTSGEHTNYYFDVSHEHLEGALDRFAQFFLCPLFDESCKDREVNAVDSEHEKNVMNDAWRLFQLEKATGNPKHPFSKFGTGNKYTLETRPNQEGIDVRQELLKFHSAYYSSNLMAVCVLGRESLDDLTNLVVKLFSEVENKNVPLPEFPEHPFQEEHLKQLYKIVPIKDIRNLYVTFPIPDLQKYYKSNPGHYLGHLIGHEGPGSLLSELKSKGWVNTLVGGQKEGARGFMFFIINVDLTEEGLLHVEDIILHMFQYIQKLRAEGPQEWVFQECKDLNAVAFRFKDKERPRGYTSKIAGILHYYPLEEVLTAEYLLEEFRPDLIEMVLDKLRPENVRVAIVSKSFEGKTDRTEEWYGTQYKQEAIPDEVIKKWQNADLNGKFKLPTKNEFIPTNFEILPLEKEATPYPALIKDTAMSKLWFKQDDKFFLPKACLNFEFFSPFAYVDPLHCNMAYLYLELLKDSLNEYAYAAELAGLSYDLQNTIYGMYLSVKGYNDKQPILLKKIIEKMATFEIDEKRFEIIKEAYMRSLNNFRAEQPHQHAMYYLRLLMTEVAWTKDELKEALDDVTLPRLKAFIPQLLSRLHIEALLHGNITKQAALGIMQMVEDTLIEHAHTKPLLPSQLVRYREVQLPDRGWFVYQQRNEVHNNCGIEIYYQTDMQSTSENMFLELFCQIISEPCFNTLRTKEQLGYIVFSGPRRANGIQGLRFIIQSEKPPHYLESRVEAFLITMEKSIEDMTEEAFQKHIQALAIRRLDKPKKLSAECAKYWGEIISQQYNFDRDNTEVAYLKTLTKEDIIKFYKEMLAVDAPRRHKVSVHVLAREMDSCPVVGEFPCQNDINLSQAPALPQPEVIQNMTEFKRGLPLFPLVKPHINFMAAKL
# The depositor's hits bear a star; ! = repeats disagree.
SMILES,IDE exosite inh
CCCC#Cc1ccc([C@H]2[C@@H](CO)N3CCCCN(Cc4cncnc4)C[C@H]23)cc1,-1.76
C/C=C/c1ccc([C@@H]2[C@@H](CN(C(=O)COC)C(C)C)N(C(C)=O)[C@H]2CO)cc1,1.25
COc1ccc(-c2ccc([C@@H]3[C@H](C#N)N[C@H]3CO)cc2)cc1,4.15
COc1ccc(C#Cc2ccc([C@@H]3[C@@H](CO)N4CCCCN(Cc5ccncc5)C[C@H]34)cc2)cc1,-0.629
COc1cccc(C(=O)Nc2ccc3c(c2)C(=O)N(C)[C@@H]2CC[C@H](CC(=O)N[C@@H](C)c4ccccc4)O[C@@H]2CO3)c1,-1.33
CC(C)C#Cc1ccc([C@@H]2[C@H]3CN(C(=O)Cc4ccccc4)CC(=O)N3[C@H]2CO)cc1,0.528
O=C(NC1CCCC1)N1CC(=O)N2[C@H](CO)[C@H](c3ccc(-c4ccccc4)cc3)[C@@H]2C1,-5.7*
C/C=C/c1ccc(C2[C@H]3CNC[C@@H]2N3S(=O)(=O)c2cn(C)cn2)cc1 (stereo partly drawn),3.9
CCCC(=O)Nc1ccc2c(c1)C(=O)N(C)C[C@@H](OC)[C@H](C)CN(C(=O)c1ccccn1)[C@@H](C)CO2,0.963
C[C@@H](NC(=O)C[C@@H]1CC[C@@H]2[C@H](COC[C@H](O)CN2Cc2ccc(C(F)(F)F)cc2)O1)c1ccccc1,-0.195
O=C(Nc1ccc(F)cc1)N1CC(=O)N2[C@H](C1)[C@H](c1ccc(C3=CCCC3)cc1)[C@@H]2CO,-0.0162
O=S(=O)(c1cccc(F)c1)N1CC[C@@H]2[C@H](CO)Nc3ccc(C#Cc4ccccc4F)cc3[C@@H]21,1.52
CO[C@@H]1CN(C)C(=O)c2ccc(NC(=O)c3ccccc3F)cc2OC[C@H](C)N(C)C[C@H]1C,1.08
CCCNC(=O)C[C@H]1CC[C@@H]2[C@H](COc3ccc(NC(=O)CC)cc3C(=O)N2C)O1,-0.325
C/C=C/c1ccc([C@@H]2[C@@H](C#N)N(C(=O)Cc3ccccn3)[C@@H]2CO)cc1,-0.669
COc1cccc(NC(=O)Nc2ccc3c(c2)C(=O)N(C)C[C@@H](OC)[C@@H](C)CN[C@H](C)CO3)c1,-0.955
COc1cccc(CN2C[C@@H]3N[C@H](C2)C3c2ccc(-c3ccccc3OC)cc2)c1 (stereo partly drawn),-8.57*!
COc1ccccc1-c1ccc([C@H]2[C@@H](C#N)N(C(=O)C3CC3)[C@H]2CO)cc1,-5.35*
CNC(=O)C[C@H]1CC[C@H]2[C@@H](COC[C@@H](O)CN2Cc2ccccc2F)O1,1.37
O=C(C[C@H]1CC[C@@H](NC(=O)C2CCOCC2)[C@@H](CO)O1)NCC1CCCCC1,2.6
N#C[C@@H]1[C@H](c2ccc(C#Cc3ccc(F)cc3)cc2)[C@@H](CO)N1C(=O)C1CCCC1,-0.0257
CCCNC(=O)N1[C@H](CO)[C@@H](c2ccccc2-c2cccc(C)c2)[C@@H]1C#N,-0.82
CCC(=O)N1CC(=O)N2[C@H](C1)[C@H](c1ccc(C#CC(C)C)cc1)[C@@H]2CO,1.63
O=C(C[C@H]1C[C@H]2c3cc(NC(=O)c4ccc5c(c4)OCO5)ccc3O[C@H]2[C@H](CO)O1)NCCN1CCCCC1,-0.482
COc1ccc(C#Cc2ccc([C@H]3[C@H]4CN(C(=O)Nc5ccccc5F)CCCCN4[C@H]3CO)cc2)cc1,3.03
SMILES,IDE exosite inh
Cc1ccccc1-c1ccc(C2[C@@H]3CN(S(=O)(=O)c4cn(C)cn4)C[C@H]2N3)cc1 (stereo partly drawn),-5.27*
OC[C@H]1[C@@H](c2ccc(C#Cc3ccccc3F)cc2)[C@@H]2CN(CC3CCOCC3)CCCCN12,-2.85
Cc1ccccc1S(=O)(=O)N1CC(=O)N2[C@H](C1)[C@@H](c1ccc(C#CC3CC3)cc1)[C@@H]2CO,-0.146
CS(=O)(=O)N1CC(=O)N2[C@H](CO)[C@H](c3ccc(C#Cc4ccccc4)cc3)[C@@H]2C1,-5.45*
CS(=O)(=O)N1CC(=O)N2[C@H](CO)[C@@H](c3ccc(C#Cc4ccccc4)cc3)[C@@H]2C1,2.39
CCN(C[C@@H]1[C@H](c2ccccc2)[C@@H](CO)N1C(C)=O)C(=O)c1ccccn1,0.883
Cc1ccc(-c2ccccc2[C@@H]2[C@H](C#N)N(C(=O)c3cccc(F)c3)[C@H]2CO)cc1,0.434
CC(C)CC#Cc1ccc([C@@H]2[C@H]3CN(S(C)(=O)=O)CC(=O)N3[C@H]2CO)cc1,1.6
Cc1ccc(S(=O)(=O)N[C@H]2C=C[C@H](CC(=O)NCc3ccc(Cl)c(Cl)c3)O[C@@H]2CO)cc1,0.985
COc1ccccc1-c1ccc([C@H]2[C@@H](CO)N3CCCCN(Cc4ccncc4)C[C@@H]23)cc1,-4.59*
O=C(NC1CCCC1)N1CC(=O)N2[C@H](C1)[C@H](c1ccc(-c3ccc(F)cc3)cc1)[C@@H]2CO,2.09
COCC(=O)N1CCCCN2[C@@H](CO)[C@@H](c3ccc(C#Cc4cccnc4)cc3)[C@@H]2C1,2.21
Cc1ccc(-c2ccc([C@H]3[C@@H](CO)N4C(=O)CN(C(=O)c5ccncc5)C[C@@H]34)cc2)cc1,0.265
COc1cccc(-c2ccc([C@H]3[C@@H](CO)N4CCCCN(S(=O)(=O)c5cccs5)C[C@H]34)cc2)c1,0.914
O=C(Nc1cccc(Cl)c1)N1[C@@H]2CNC[C@H]1C2c1ccc(/C=C/c2ccccc2)cc1 (stereo partly drawn),-0.287
COC(=O)c1ccc(CN2CC(=O)N3[C@@H](CO)[C@H](c4ccc(-c5ccccc5)cc4)[C@@H]3C2)cc1,1.71
CN(C)CC#Cc1ccc([C@H]2[C@H](CO)N3C(=O)CN(C(=O)Cc4ccccc4)C[C@@H]23)cc1,-1.51
O=C(Nc1ccccc1F)N1CCCCN2[C@H](CO)[C@@H](c3ccc(/C=C/c4ccccc4)cc3)[C@H]2C1,-1.74
CC(=O)N1[C@H](CN(CC(C)C)C(=O)c2ccccn2)[C@H](c2ccccc2)[C@@H]1CO,0.918
O=C(CN1CCOCC1)N1CCCCN2[C@H](CO)[C@H](c3ccc(/C=C/c4ccccc4)cc3)[C@@H]2C1,-9.28*
COc1cccc(-c2ccc([C@H]3[C@H](CO)N4CCCCN(C(=O)c5ccc6c(c5)OCO6)C[C@@H]34)cc2)c1,0.902
O=C(C1CCOCC1)N1CC(=O)N2[C@H](CO)[C@H](c3ccc(-c4cccnc4)cc3)[C@@H]2C1,-1.14
CS(=O)(=O)N1CC(=O)N2[C@H](C1)[C@@H](c1ccc(C#CCc3ccccc3)cc1)[C@@H]2CO,-3.25*
O=C(C1CCOCC1)N1CC(=O)N2[C@H](CO)[C@H](c3ccc(C#Cc4cccc(F)c4)cc3)[C@@H]2C1,-8.17*
O=C(Nc1ccc(F)cc1)N1CC(=O)N2[C@H](CO)[C@@H](c3ccc(-c4ccc(F)cc4)cc3)[C@H]2C1,1.39
N#C[C@H]1[C@@H](c2ccccc2)[C@H](CO)N1C(=O)CCN1CCCCC1,-1.38
CN1CCCCN2[C@H](CO)[C@H](c3ccc(C#Cc4ccccc4F)cc3)[C@@H]2C1,-5.51*
CO[C@H](C(=O)N(C)C[C@H]1OCc2ccccc2-c2ccccc2C(=O)N([C@@H](C)CO)C[C@H]1C)c1ccccc1,-0.92
COc1ccccc1-c1ccc([C@H]2[C@@H](CO)N[C@@H]2CNC(=O)C2CC2)cc1,-4.17*

# Compound activity as filed in PubChem BioAssay.
